An excerpt weighted towards active compounds, which were near 4% of everything screened.
GDH-TPI counter-1 – inhibits GDH-TPI coupling enzymes, artifact for Mtb FBA screen. actives 1.2% (n = 360,000). inhibition, % at 4.8 µM. GDH-TPI coupled enzyme counterscreen, NADH absorbance;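 further: 0% = DMSO wells and 100% = wells lacking the enzyme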
FBA Mtb inh – Mtb fructose-bisphosphate aldolase inhibition | AID 588726 | actives 2.3% (n = 360,000) | inhibition, % at 1 µM | P9WQA3 | purified M. tuberculosis FBA, fluorescence read-out; in the data active means inhibition above about 27%;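 further: 0% = vehicle and 100% = reference inhibitor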
Target sequence (P9WQA3 whole entry, looked up): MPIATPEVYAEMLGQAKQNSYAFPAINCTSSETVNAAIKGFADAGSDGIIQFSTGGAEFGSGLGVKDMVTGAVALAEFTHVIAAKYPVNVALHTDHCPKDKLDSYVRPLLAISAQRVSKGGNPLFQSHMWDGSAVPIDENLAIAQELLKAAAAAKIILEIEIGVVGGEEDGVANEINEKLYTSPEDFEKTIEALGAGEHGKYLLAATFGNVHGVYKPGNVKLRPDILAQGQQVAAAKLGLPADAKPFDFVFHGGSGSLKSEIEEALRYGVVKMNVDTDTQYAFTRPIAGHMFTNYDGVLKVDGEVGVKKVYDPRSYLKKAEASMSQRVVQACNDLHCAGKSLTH
CCHFV vOTU inh – blocks the CCHF virus ovarian tumor domain protease | inhibition, % at 11.5 µM | AID 651958 | actives 0.55% (n = 370,000) | CCHFV vOTU protease, Pep-AMC fluorescence; further: 0% = vehicle wells with enzyme and 100% = no enzyme wells
Mtb bLac sens – beta-lactam sensitization of Mtb H37Rv. AID 434955. actives 0.27% (n = 330,000). inhibition, % at 25 µM. M. tuberculosis H37Rv growth with meropenem, percent inhibition; call rule not given here;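 further: growth measured after seven days incubation then overnight dye step; 0% = bacteria only wells and 100% = bacteria with antibiotic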
MazF activator – MazEF (E. coli) toxin RNase activation; actives 0.32% (n = 350,000); AID 504720; P0AE70; FAM/BHQ RNA-DNA oligo cleavage fluorescence, 5 h; activation, % at 20 µM; in the data active means activation above about 50%
Target sequence (P0AE70 whole entry, looked up): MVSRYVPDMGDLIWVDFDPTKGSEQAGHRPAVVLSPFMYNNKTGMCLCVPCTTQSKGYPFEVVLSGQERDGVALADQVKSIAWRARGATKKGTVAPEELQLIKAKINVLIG
Mtb FBA confirm – Mtb FBA inhibition, confirmed; shares compounds with FBA Mtb inh; purified M. tuberculosis FBA, fluorescence read-out; actives 78% (n = 5,600); inhibition, % at 1 µM; in the data active means inhibition above about 27%;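 further: 0% = vehicle wells and 100% = reference inhibitor wells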
GDH-TPI counter-2 – inhibits GDH-TPI coupling enzymes, flagging Mtb FBA hits; shares compounds with FBA Mtb inh; actives 81% (n = 5,600); AID 652141; inhibition, % at 1 µM; GDH-TPI coupled enzyme counterscreen, fluorescence; in the data active means inhibition above about 10%
GDH-TPI DR – GDH-TPI dose response counter-screen for Mtb FBA | shares compounds with FBA Mtb inh | GDH-TPI coupled enzyme assay, fluorescence, artifact counterscreen | IC50, µM | actives 79% (n = 170) | AID 652145; call rule not given here
The depositor's hits bear a star; . = no result shown; + = active, no number. Unless noted, no stated cut-off is given here; in the data, active means inhibition above about 30%; inactive means the rest.

SMILES	GDH-TPI counter-1	FBA Mtb inh	CCHFV vOTU inh	Mtb bLac sens	MazF activator	Mtb FBA confirm	GDH-TPI counter-2	others
C(=C\c1nc2ccccc2[nH]1)/c1ccccc1	37*	32*	-48	-11	11	+	+
COc1ccc(C2CC(C(C)(C)C)=NN2c2ccc(S(N)(=O)=O)cc2)cc1 (stereo not given)	12	-1	18	.	7	.	.
COC(=O)C1CN(CCc2ccccc2)CCS(=O)(=O)N1Cc1ccc(C(F)(F)F)cc1 (stereo not given)	.	.	18	.	.	.	.
CN(C)c1ccc(/C=N\NC(=O)c2cccc(S(=O)(=O)N(C)C)c2)cc1	.	.	14	.	.	.	.
CC(Oc1cc2oc(=O)c3c(c2cc1Cl)CCC3)C(=O)N1C[C@H]2C[C@@H](C1)c1cccc(=O)n1C2 (stereo not given in full)	19	37*	-32	-8	-2	124*	111*
O=[N+]([O-])c1ccc(N=Nc2c(O)[nH]c3ccc(F)cc23)cc1	6	-8	3	8	-24	.	.
CC(=O)Oc1ccc(-c2csc(Nc3cccc(C)n3)n2)cc1	2	1	1	37	-5	.	.
Cn1cnnc1SCC(=O)Nc1ccc(OC(F)F)cc1	3	0	-8	3	4	.	.
CN(C(=O)CCN1C(=O)/C(=C/c2ccccc2)SC1=S)C1CCS(=O)(=O)C1 (stereo not given)	5	-1	-4	0	-1	.	.
S=c1[nH]c(-c2ccccc2)cn1/N=C/c1cccs1	40*	31*	17	-1	9	152*	126*
CCNC(=O)Nc1ccc2c(c1)C(=O)N(C)[C@H]1CC[C@H](CC(=O)N[C@H](C)c3ccccc3)O[C@@H]1CO2	.	.	-7	.	.	.	.
C[C@@H]1C[C@H]2[C@@H](Cc3ccccc3)C(=O)N3[C@H](c4ccccc4)[C@H](C)C[C@H]3[C@@H](Cc3ccccc3)C(=O)N2[C@@H]1c1ccccc1	.	.	10	.	.	.	.
Cc1cccc2cc(C#N)c(NCCNC(=O)COc3ccccc3)nc12	2	40*	7	3	-34	102*	89*
Cc1ccc(-c2c(C(=O)NCC(C)C)oc(=O)c3ccccc23)cc1	.	.	6	.	.	.	.
COc1c(Cl)cccc1-c1cn2ccc(C)cc2n1	1	38*	-19	8	2	36*	39*
CC(C)NC(=O)N[C@H]1C[C@@H]2O[C@H](CO)CC[C@@H]2O[C@@H]1CCc1ccc(-c2ccc(F)cc2)cc1	.	.	0	.	.	.	.
CCc1nc2oc(C(=O)c3ccccc3)c(N)c2c2c1COC(C)(C)C2	-1	3	4	-1	1	.	.
Cc1ccc(-n2c(SCC(=O)Nc3ccccc3-c3ccccc3)nnc2-c2cccnc2)cc1	.	.	21	.	.	.	.
CCC1(C)Cc2ccccc2-c2nc3n(c(=O)c21)CCS3 (stereo not given)	-3	-2	11	4	2	.	.
COCOc1ccc(-c2cc(=O)c3c(OCOC)cc(OCOC)cc3o2)cc1	21	64*	.	-1	3	106*	64*
COc1ccc(OC)c(S(=O)(=O)N2CCCCC2C(=O)N2CCCN(C)CC2)c1 (stereo not given)	.	.	9	.	.	.	.
CN(C)c1ccc(-c2ccnc3c2CC(C)(C(=O)NCCC(F)(F)F)O3)cc1 (stereo not given)	24	36*	-28	.	.	97*	64*
CCOC(=O)N1CCN(CC(O)COC2CC(C)CCC2C(C)C)CC1 (stereo not given)	2	34*	15	-5	-2	13	-7	GDH-TPI DR=>10
CCCn1c(NC(=O)c2ccccc2)nc(Cc2ccccc2)c1Cc1ccccc1	.	.	11	.	.	.	.
C[C@H](O)[C@@H]1CN2CCc3ccc(N4CCOCC4)cc3[C@@H]2C[C@@H]1N(C)C(=O)c1cccc(Cl)c1	.	.	-8	.	.	.	.
SMILES	GDH-TPI counter-1	FBA Mtb inh	CCHFV vOTU inh	Mtb bLac sens	MazF activator	Mtb FBA confirm	GDH-TPI counter-2	others
Nc1cc2nc[nH]c2cc1N	11	32*	-16	.	-4	55*	51*
CCc1c(C)c2ccc(OCC(=O)OC)cc2oc1=O	17	70*	-28	97	-4	61*	48*
Cc1ccc(-c2cnc(-c3ccccc3C(=O)O)o2)cc1	0	70*	1	-10	7	11	-3	GDH-TPI DR=1.6*
Nc1c(C(=O)NCc2ccco2)c2nc3ccccc3nc2n1CCN1CCCCC1	18	91*	-87	6	-21	13	5	GDH-TPI DR=1.6*
O=C(c1cc(-c2ccc(Cl)s2)nc2ccccc12)N1CCCC1	10	58*	-2	3	-1	155*	144*
C/C(O)=c1/cnc2nc3ccccc3n2c1=O	24	30*	-12	-8	8	24	21*
Cc1nn(-c2ccc(F)cc2F)c2c1-c1nc(N3CCCC3)ncc1CC2	2	30*	-31	89	-5	+	+
COc1ccc2[nH]c(=O)c(-c3noc(-c4ccccc4)n3)cc2c1	8	32*	-22	54	3	165*	117*
CCN(CC)C(=O)c1ccc2nc(-c3ccccc3)c(-c3ccccc3)nc2c1	12	48*	-38	6	-3	49*	40*
Cc1cc(OCC(=O)NCc2ccccn2)c2c(C)cc(=O)oc2c1	3	79*	-24	1	9	103*	72*
Cc1ccc(C)c(NC(=O)CN(C)C(=O)c2cc(C3CC3)nn2-c2ccccc2)c1	14	-2	12	1	2	.	.
COc1cc(-c2c(C#N)c(N)nc(SCc3ccncc3)c2C#N)cc(OC)c1OC	11	0	.	58	-1	.	.
CCn1c2ccccc2c(=O)c2ccccc21	7	87*	-150	-4	10	5	-4
CC(=O)N[C@@H]1C[C@@H]2O[C@H](CO)CC[C@@H]2O[C@@H]1CCc1ccc(C#CC2(O)CCCC2)cc1	.	.	-12	.	.	.	.
O=C(N/N=C/c1ccccc1F)c1cc2c(ccc3ccccc32)o1	13	30*	-4	-11	-44	54*	36*
COC(=O)CCC(=O)N1C2=NC3=C(C(=O)N(Cc4ccc5c(c4)OCO5)C3=O)C3N(C)c4ccccc4[C@]23C[C@H]1CO (stereo not given in full)	.	.	9	.	.	.	.
COc1ccc2nc(SC)c(C#N)cc2c1	-9	3	4	2	-7	.	.
CCOc1ccc(-c2nc(C#N)c(N3CCN(CC)CC3)o2)cc1	28	59*	-9	-3	-2	44*	49*
